Experimental findings from PubChem BioAssay (NCI) are described below.

About 83,000 compounds went through this panel and 20% of them were active in at least one assay; those are over-represented in the sample as a whole.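 Negative percent growth values reflect cell death: -40 means 40% of the cells present at the start died, and -100 means all died.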 A number with no mark means an inactive call. The source made the active and inactive calls. The calls were made as follows: active = growth percent below 10; inactive = the rest.

Assay in all cases: NCI-60 one-dose screen, 48 h (100 = growth as untreated, 0 = no growth, -100 = all killed)
The subject of one assay is NCI-H23 lung. The following applies: 10 µM unless noted.
The subject of the next assay is NCI-H226 lung. The following applies: 10 µM unless noted.
For another assay, the system named is NCI-H322M lung. As to conditions: 10 µM unless noted.
The subject of the next assay is NCI-H460 lung. As to conditions: 10 µM unless noted.
The subject of another assay is HOP-92 NSCLC. As to conditions: 10 µM.
A further assay concerns NCI-H522 lung. As to conditions: 10 µM.
For the next assay, the system named is A549/ATCC NSCLC. The following applies: 10 µM unless noted.
For the next assay, the system named is 786-0 renal. The following applies: 10 µM unless noted.
The subject of the next assay is COLO 205 colon. The following applies: 10 µM unless noted.
Another assay deals with DU-145 prostate. As to conditions: 10 µM unless noted.
Another assay has as its system K-562 leukemia. As to conditions: 10 µM unless noted.
For the next assay, the system named is MDA-MB-231 breast. The following applies: 10 µM unless noted.
The test system of another assay is RXF 393 renal. The following applies: 10 µM unless noted.
A further assay concerns SF-268 CNS. The following applies: 10 µM unless noted.
The test system of the next assay is SF-295 CNS. The following applies: 10 µM unless noted.
A further assay has as its system SF-539 CNS. The following applies: 10 µM unless noted.
A further assay concerns UACC-257 melanoma. The following applies: 10 µM unless noted.
The subject of the next assay is M14 melanoma. As to conditions: 10 µM unless noted.
The subject of a further assay is MALME-3M melanoma. As to conditions: 10 µM unless noted.

On to `CCCCCCCCCCCCCCCCCC1=NCCN1CS(=O)(=O)O`, for which the growth with NCI-H23 lung was 87.5%; in the assay with NCI-H226 lung it was 87.5%; with NCI-H322M lung, 15.5%; in the assay on NCI-H460 lung, -79.1% (active); with HOP-92 NSCLC it was 38.5%; in the assay on NCI-H522 lung it was 84.5%. The growth with A549/ATCC NSCLC was -8.05% (active); in the assay with 786-0 renal, 74.5%; in the assay on COLO 205 colon, 29.2%; in the assay with DU-145 prostate it was 33.7%; with K-562 leukemia it was -10.9% (active); with MDA-MB-231 breast, -15.8% (active). The growth with RXF 393 renal is 69.9%; in the assay with SF-268 CNS, -24.5% (active); with SF-295 CNS, 74.6%; with SF-539 CNS, 61.2%; in the assay with UACC-257 melanoma, 91.8%; in the assay with M14 melanoma, 34.6%.

Consider `CC[C@H](Nc1ncnc2nc[nH]c12)c1nc2cccc(NCc3ccc(C(=O)NO)nc3)c2c(=O)n1-c1ccccc1`, for which the growth with NCI-H23 lung is 41.1%; in the assay on NCI-H226 lung, 66.7%; with NCI-H322M lung, 77.7%; in the assay on NCI-H460 lung, 24.6%; with HOP-92 NSCLC, 23.2%; in the assay with NCI-H522 lung it was 22.9%. Moreover, the growth with A549/ATCC NSCLC was 68.2%; in the assay with 786-0 renal, 59.1%; in the assay with DU-145 prostate it was 67%; in the assay on K-562 leukemia it was 10.5%; in the assay with MALME-3M melanoma, 62.3%; with MDA-MB-231 breast, 50.6%. The growth is 27.8% in the assay on RXF 393 renal; 35.9% in the assay with SF-268 CNS; 80.9% with SF-295 CNS; 10.9% in the assay with SF-539 CNS; 56.3% in the assay with UACC-257 melanoma; 68.5% in the assay with M14 melanoma.

Take `C/C(CCC(=O)O)=N/Nc1ccc([N+](=O)[O-])cc1`: the growth with NCI-H23 lung is 87.8%; with NCI-H226 lung it was 93.3%; with NCI-H322M lung, 93.5%; in the assay with NCI-H460 lung, 38%; in the assay with HOP-92 NSCLC it was 74.9%; with NCI-H522 lung, 61.2%. In addition, the growth in the assay on A549/ATCC NSCLC is 54%; in the assay on 786-0 renal, 45.7%; in the assay with DU-145 prostate, 82.2%; with K-562 leukemia, 22.3%; in the assay with MALME-3M melanoma, 111%; with MDA-MB-231 breast, 51.4%. Moreover, the growth was 99.4% with RXF 393 renal; 72.3% with SF-268 CNS; 2% (active) with SF-295 CNS; 12.7% with SF-539 CNS; 90.3% in the assay on UACC-257 melanoma; 24.3% in the assay with M14 melanoma.

For the molecule `C=CCN(C)C`, the growth is 102% in the assay with NCI-H23 lung; 97.3% in the assay on NCI-H226 lung; 114% with NCI-H322M lung; 108% with NCI-H460 lung; 110% with HOP-92 NSCLC; 93.7% in the assay with NCI-H522 lung. Besides, the growth with A549/ATCC NSCLC is 100%; in the assay on 786-0 renal, 106%; in the assay on COLO 205 colon, 121%; with DU-145 prostate, 119%; in the assay with MALME-3M melanoma, 111%; with MDA-MB-231 breast it was 97.7%. The growth in the assay on RXF 393 renal is 111%; with SF-268 CNS it was 106%; in the assay with SF-295 CNS, 103%; in the assay on SF-539 CNS, 109%; with UACC-257 melanoma, 106%; in the assay on M14 melanoma, 107%.

Turning to `COC(c1ccccc1)C(Br)C(=O)c1ccccc1` (stereo unspecified), the growth in the assay on NCI-H23 lung is 109%; with NCI-H226 lung, 92.5%; with NCI-H322M lung, 96.2%; in the assay on NCI-H460 lung, 127%; in the assay on HOP-92 NSCLC, 71.1%; in the assay with NCI-H522 lung, 74.9%. For the same molecule, the growth in the assay with A549/ATCC NSCLC was 95.3%; in the assay on 786-0 renal, 92.2%; in the assay with DU-145 prostate it was 116%; with K-562 leukemia it was 93.8%; with MALME-3M melanoma, 87.8%; in the assay with MDA-MB-231 breast, 92.9%. Further, the growth is 89.4% in the assay with RXF 393 renal; 108% in the assay with SF-268 CNS; 93.3% with SF-295 CNS; 99.5% with SF-539 CNS; 87.2% in the assay on UACC-257 melanoma; 90.6% in the assay on M14 melanoma.

For `COc1ccc2sc(-n3nc4nc5n(c(=O)c4c3N)-c3ccccc3Sc3ccccc3-5)nc2c1`, the growth is 79.2% with NCI-H23 lung; 81.4% in the assay with NCI-H226 lung; 75.4% with NCI-H322M lung; 84.9% in the assay with NCI-H460 lung; 74.1% in the assay on HOP-92 NSCLC; 75.6% with NCI-H522 lung. The growth in the assay on A549/ATCC NSCLC was 68%; with 786-0 renal, 91.2%; in the assay with COLO 205 colon, 64.7%; in the assay with DU-145 prostate it was 99.7%; in the assay on K-562 leukemia, 47.9%; in the assay with MDA-MB-231 breast it was 47.5%. Also, the growth in the assay on RXF 393 renal is 93.8%; in the assay on SF-268 CNS, 86.8%; with SF-295 CNS, 65.8%; in the assay with SF-539 CNS, 104%; in the assay with UACC-257 melanoma, 89.6%; in the assay on M14 melanoma, 77.1%.

`COc1cc(OC)cc(-c2ccc(-c3ccc(C(=N)N)cc3)s2)c1`: the growth in the assay on NCI-H23 lung is -77.5% (active); with NCI-H226 lung, -67.5% (active); in the assay with NCI-H322M lung, -89.3% (active); in the assay with NCI-H460 lung it was -88.5% (active); with HOP-92 NSCLC it was -80.6% (active); in the assay on NCI-H522 lung, -58.2% (active). Also, the growth in the assay with A549/ATCC NSCLC is -41.5% (active); with 786-0 renal, -60.2% (active); with DU-145 prostate, -90.6% (active); in the assay on K-562 leukemia, -39.8% (active); in the assay with MALME-3M melanoma it was -80.7% (active); with MDA-MB-231 breast, -77% (active). Moreover, the growth was -94.3% (active) in the assay with RXF 393 renal; -72.2% (active) in the assay with SF-268 CNS; -88.4% (active) in the assay with SF-295 CNS; -88.7% (active) with SF-539 CNS; -58% (active) in the assay on UACC-257 melanoma; -90.5% (active) in the assay with M14 melanoma.

Consider `COc1ccc(Cn2cc3c(c2)-c2oncc2CC3)cc1OC`, for which the growth in the assay on NCI-H23 lung is 16.9%; in the assay with NCI-H226 lung, 31.4%; in the assay on NCI-H322M lung, 22.9%; in the assay with NCI-H460 lung, 1.13% (active); in the assay on HOP-92 NSCLC, 84.4%; with NCI-H522 lung, 20.5%. The growth in the assay on A549/ATCC NSCLC was 25.9%; in the assay on 786-0 renal, 22%; in the assay with COLO 205 colon, -18.2% (active); in the assay on DU-145 prostate it was 10.3%; in the assay with K-562 leukemia it was 16.9%; in the assay on MDA-MB-231 breast, 16.9%. The growth with RXF 393 renal is 9.09% (active); in the assay on SF-268 CNS it was 33.1%; in the assay with SF-539 CNS, -21.5% (active); in the assay with UACC-257 melanoma it was 59.2%; with M14 melanoma it was 4.9% (active).

Take `Nc1nc2c(c3ncncc13)C(c1cccc(C(F)(F)F)c1)Cc1ncncc1-2` (stereo unspecified): the growth in the assay with NCI-H23 lung was 18.4%; with NCI-H226 lung, 55.6%; in the assay on NCI-H322M lung, 39%; in the assay on NCI-H460 lung, 10%; with HOP-92 NSCLC, 46%; with NCI-H522 lung it was 32.9%. Besides, the growth in the assay on A549/ATCC NSCLC is 39.8%; in the assay on 786-0 renal it was 28.5%; in the assay with DU-145 prostate, 15.6%; in the assay with K-562 leukemia, 16.9%; in the assay on MALME-3M melanoma it was 66.2%; with MDA-MB-231 breast it was 45%. The growth in the assay with RXF 393 renal is 6.31% (active); in the assay with SF-268 CNS it was 45.8%; in the assay with SF-295 CNS it was 11.9%; with SF-539 CNS, -26.6% (active); with UACC-257 melanoma it was 67.9%; in the assay on M14 melanoma, 11.4%.
